TMEM16A inh: inhibitors of mouse TMEM16A calcium-activated chloride channel | HEK293 TMEM16A/YFP iodide influx fluorescence, ionomycin | normalized B-score (activity score, 25-100; higher = stronger inhibition) at 10 µM | 310,000 tested, 1.2% active;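 active means ratio plate-corrected score three or more library SD toward inhibition, starting fluorescence score within five deviations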;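 further: score derived from kinetic fluorescence span divided by baseline fluorescence per well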
CHT block: inhibits the human high affinity choline transporter; CHT-expressing cells, membrane potential dye, choline response; stronger effect = lower value; Q9GZV3; 310,000 tested, 0.86% active; B-score at 10 µM;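 active means B-score over 3 SD under the library average, and starting fluorescence ratio not unusually high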;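 further: choline stimulus applied at its EC90 after an EC20 pre-addition; B-score computed on integrated fluorescence ratio after choline addition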
Target sequence (Q9GZV3 whole entry, looked up): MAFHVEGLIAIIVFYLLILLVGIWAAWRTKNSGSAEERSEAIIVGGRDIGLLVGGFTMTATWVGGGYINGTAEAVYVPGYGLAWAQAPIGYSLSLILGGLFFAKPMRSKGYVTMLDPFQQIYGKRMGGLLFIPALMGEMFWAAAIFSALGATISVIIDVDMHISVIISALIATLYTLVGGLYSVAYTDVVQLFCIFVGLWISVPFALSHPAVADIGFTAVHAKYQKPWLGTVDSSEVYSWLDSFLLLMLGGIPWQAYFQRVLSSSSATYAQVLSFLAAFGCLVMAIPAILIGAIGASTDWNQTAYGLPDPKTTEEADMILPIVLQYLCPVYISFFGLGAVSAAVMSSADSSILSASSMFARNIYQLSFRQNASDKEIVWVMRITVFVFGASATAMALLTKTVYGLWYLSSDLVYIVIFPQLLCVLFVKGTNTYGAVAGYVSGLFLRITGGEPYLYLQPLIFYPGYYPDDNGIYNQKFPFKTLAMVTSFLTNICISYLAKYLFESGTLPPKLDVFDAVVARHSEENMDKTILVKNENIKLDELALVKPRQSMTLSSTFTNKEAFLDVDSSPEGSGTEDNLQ
TMEM16A act: activates or potentiates the mouse TMEM16A chloride channel. HEK293 TMEM16A/YFP-H148Q/I152L, iodide quench fluorescence; stronger effect = lower value. B-score at 10 µM. 340,000 tested, 0.3% active;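 active means fluorescence-ratio B-score plate-corrected deviation score at least 3 library SD below zero, with starting fluorescence score within 5 deviations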;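 further: channel opened by trigger with iodide after compound preincubation; score built on the fluorescence ratio of max minus min over baseline; more negative score means more quench and so TMEM16A activation or potentiation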
CHT PAM: allosteric activators of human choline transporter CHT; CHT-expressing cells, membrane potential dye, choline EC20; stronger effect = higher value; LV-AA mutant CHT in HEK293 cells; B-score at 10 µM; AID 488977; Q9GZV3; 310,000 tested, 0.49% active;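 active means initial fluorescence not abnormally high and integrated response B-score, plate-corrected, over 3 SD above library mean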
CHT act confirm: confirmation of human choline transporter (CHT) activators; 2,500 tested, 91% active; activation, % at 10 µM; CHT-expressing cells, membrane potential dye fluorescence (FDSS); % of choline EC20–EC90 response window; HEK293 expressing CHT LV-AA mutant; choline added at its EC20; shares compounds with CHT PAM;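 active means primary screen active, with duplicate mean activation above negative control mean plus 3 SD, cut at about 11% in these data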
HEK293 MP dye: activity in parental HEK293 cells lacking CHT; shares compounds with CHT PAM; membrane potential dye fluorescence (FDSS); measured after EC20 choline addition; ratio readout change at 10 µM, hits read low; 2,500 tested, 62% active; AID 623908;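 active means duplicate-averaged ratio beyond 3 SD from buffer wells, up or down, though filed actives are nearly all decreases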
* hit, by the source's call; i = inactive; / = no result given. Only some compounds are listed: those with a hit (about 2.3% of all), similar ones and a draw of the others.

SMILES	TMEM16A inh	CHT block	TMEM16A act	CHT PAM	CHT act confirm	HEK293 MP dye
O=C1CC2(CCN(C(=O)c3c(F)cccc3Cl)CC2)Oc2ccccc21	i	i	i	8.7*	-3	i
O=C(c1cc(C2CC2)nn1-c1ccccc1)N1CCN(Cc2ccccc2F)CC1	/	/	i	/	/	/
C=CCn1c(SCCN2CCCCC2)nc2c1c(=O)[nH]c(=O)n2C	i	i	i	10*	64*	-63*
Cc1ccc(C(=O)OCC(=O)c2c[nH]c3ccccc23)cc1	i	i	i	i	/	/
COc1ccc(-c2c[n+]3c(n2-c2ccccc2)CCCCC3)cc1	i	i	i	i	/	/
COC(=O)c1cc(C(=O)N2CCN(c3ccccc3OC)CC2)cc([N+](=O)[O-])c1	i	i	i	6.8*	13*	i
Cc1nc(N(C)Cc2ccccc2)c2c(C)c(C)sc2n1	i	i	i	i	26*	i
c1ccc(CCn2nnnc2CN2CCCc3ccccc32)cc1	i	i	i	7.3*	8	i
Cc1ccc(NS(=O)(=O)c2ccc3[nH]c(=O)sc3c2)cc1	i	i	i	i	/	/
Cc1cccc(OCC(=O)Nc2ccccc2N2CCN(C)CC2)c1	i	i	i	11*	36*	i
CCN1CCN(c2c(Cl)cccc2NC(=O)c2ccc([N+](=O)[O-])cc2)CC1	i	i	i	12*	53*	-67*
O=C(O)c1ccc(OCCOc2ccccc2)cc1	i	i	i	i	/	/
O=C(Nc1cccnc1)c1ccc2c(c1)C(=O)N(Cc1cccnc1)C2=O	i	i	i	i	16*	-39*
CCCC(=O)N/C(N)=N/c1nc(C)c2ccccc2n1	i	i	i	i	36*	-46*
Cc1cc(N)c2ccccc2n1	i	i	i	8*	65*	-55*
O=C(CSc1nc2ccccc2[nH]1)N1CCN(c2ccccc2)CC1	i	i	i	i	/	/
O=C(O)c1ccc2c(=O)n3c(nc2c1)/C(=C/c1ccc(C(F)(F)F)cc1)CC3	i	i	/	i	/	/
CCOC(=O)N1CCN(C(=O)c2c[nH]c3ccc(S(=O)(=O)N(C)c4ccccc4C)cc3c2=O)CC1	i	i	i	i	/	/
CN(C(=O)Cn1cnc([N+](=O)[O-])n1)C1CCCCC1	i	i	i	i	/	/
O=C(COC(=O)C1CCCCC1)Nc1cccc(Br)c1	/	/	i	/	/	/
Cn1c(N/N=C/c2c[nH]c3ccccc23)nc2ccccc21	i	i	i	i	33*	-59*
COc1ccc(OC)c2c(C)cc(C)nc12	i	i	i	8.8*	57*	-81*
O=C(CC(=O)c1ccccc1O)c1cccc(F)c1	i	i	i	i	/	/
O=C(COc1ccccc1)NCC(c1ccco1)N1CCN(c2ccccc2)CC1 (stereo unspecified)	i	i	i	8*	45*	i
Cc1nn(-c2ccccc2)c(C)c1/C=N/n1c(-c2ccc(Cl)cc2)n[nH]c1=S	i	i	i	i	8	i
SMILES	TMEM16A inh	CHT block	TMEM16A act	CHT PAM	CHT act confirm	HEK293 MP dye
COc1ccc(N2CCN(C(=O)COC(=O)c3ccccc3OCc3ccc(F)cc3)CC2)cc1	i	i	i	6.8*	20*	i
Nc1c(C(=O)Nc2ccc3c(c2)OCCO3)nnn1Cc1cccc(F)c1	i	i	i	i	/	/
CCc1cc(=O)oc2cc(C)cc(OC(C)C(=O)NCCCN3CCOCC3)c12 (stereo unspecified)	i	i	i	i	43*	-33*
Cc1nnc2c(N3CCN(CCO)CC3)nc3ccccc3n12	i	i	i	i	52*	-50*
CCCc1cc(=O)oc2c(C)c(OCC(=O)NCCCn3ccnc3)ccc12	i	i	i	i	44*	-44*
O=C(NCc1ccco1)c1ccc2c(c1)S(=O)(=O)c1ccccc1C2=O	i	i	i	8.6*	30*	i
Cc1csc2c(C#N)c(=O)c3c(n12)CCC3	i	i	i	6.6*	49*	-41*
CC1CCCc2sc3ncn(N)c(=N)c3c21 (stereo unspecified)	i	i	i	7.1*	52*	-50*
Cc1ccccc1N(C=O)c1ccccc1C	/	/	i	/	/	/
Fc1ccc(-[n+]2nc(Nc3ccccc3)sc2-c2c3ccccc3cc3ccccc23)cc1	i	i	i	i	/	/
CC(CCc1ccccc1)NC(=O)COc1ccc(S(=O)(=O)N2CCOCC2)cc1[N+](=O)[O-] (stereo unspecified)	i	i	i	i	/	/
COc1ccccc1N1CCN(C(=O)CC(NC(=O)c2ccccc2Cl)c2ccccc2)CC1 (stereo unspecified)	/	/	i	/	/	/
CCCCN(CC)CCNC(=O)CN(C)S(=O)(=O)c1ccc2c(c1)c(=O)n(C)c(=O)n2C	i	i	i	i	32*	-34*
CCNc1c(NC(C)=O)c(=O)oc2ccccc12	i	i	i	i	1	i
CSCCC(NC(=O)c1ccccc1Cl)C(=O)N1CCCC(C)C1 (stereo unspecified)	/	/	i	/	/	/
CCOCCCN(C(=O)c1snc(C(N)=O)c1N)C(C(=O)NC1CCCC1)c1ccc(O)c(OC)c1 (stereo unspecified)	i	i	i	i	/	/
O=C(c1cc(F)ccc1F)C1CCCN(Cc2cccn2-c2ccccn2)C1 (stereo unspecified)	i	i	i	13*	42*	i
COc1ccccc1NC(=O)Cn1nnc(C(=O)NCCc2ccccc2)c1N	i	i	i	i	/	/
Cc1ccc(C(=O)NCCc2ccc(S(N)(=O)=O)cc2)cc1[N+](=O)[O-]	i	i	i	i	/	/
COc1ccc2c(COC(=O)[C@@H]3CCCN3S(=O)(=O)c3ccc(Cl)cc3)cc(=O)oc2c1	/	/	i	/	/	/
COc1ccc(OC)c(CNC(=O)CCS(=O)(=O)c2ccc3c(c2)oc(=O)n3C)c1	i	i	i	i	/	/
CCOc1ccc(S(=O)(=O)N2CCC(C(=O)N3CCc4ccccc4C3)CC2)cc1	i	i	i	i	/	/
COc1ccc(C(=O)Nc2nc(C)cc(C)n2)cc1[N+](=O)[O-]	i	i	i	i	19*	-39*
